miR-122 sensor – miR-122 Renilla sensor signal increase in Huh7, primary screen, miR-122 inhibitor project, cell-based, single point, plate reader; Huh7 miR-122 Renilla luciferase sensor, 48 h; neutral wells = 0, positive control = 100; activation (reporter increase), % at 12.5 µM; 340,000 tested, 0.3% active; AID 602342, 2012;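 active means mean replicate activation score at least 90 and every replicate individually at or above 90; inconclusive means only one of the two criteria met; inactive means neither criterion met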;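 further: higher luciferase means less miR-122 activity so hits act as miR-122 inhibitors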
Wnt act – Wnt/beta-catenin pathway activators, primary screen, cell-based, plate reader, single point. activation, % at 9.35 µM. Wnt/beta-catenin reporter cell assay, activator. AID 743398, 2014. 300,000 tested, 1.2% active; in the data active means activation above about 30%, passing the limit was not always enough; inconclusive means no clear call, values can overlap the other calls;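 further: 0% = neutral control wells and 100% = positive control wells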
esBAF inh – Bmi1 luciferase reporter increase in mESCs, primary screen, esBAF inhibitor project, mouse ES cells, Bmi1 luciferase knock-in, single point | 24 h; 100% = twice the neutral-well signal | reporter increase, % at 12.5 µM | 350,000 tested, 2% active; in the data active means activation above about 40%; inconclusive means no clear call, values can overlap the other calls;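 further: 0% = median of the plate's neutral control wells and 100% = double that signal; a rise in the Bmi1 reporter signal indicates esBAF inhibition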
HIV Env fusion – inhibitors of HIV-1 Env-driven cell-cell fusion, primary screen, HeLa-JRFL effector, CEM21 target cells, luciferase; inhibition, % at 12.3 µM; 360,000 tested, 1.1% active; AID 651610, 2012;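 active means mean replicate inhibition score of at least 50 and every replicate individually at or above 50; inconclusive means only one of the two criteria met; inactive means mean below 50 and not all replicates reaching 50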;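 further: 0% = plate neutral controls and 100% = maraviroc near 300 nM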
MITF act – activators of MITF-driven TRPM1 promoter reporter, primary screen, cell-based, SK-MEL-5, luciferase, single point | activation, % at 12.5 µM | 300,000 tested, 0.75% active | SK-MEL-5 TRPM1-promoter luciferase, 24 h; % of positive control, neutral wells = 0 | AID 588334, 2011;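 active means mean activation of at least 80% with every replicate also reaching 80%; inconclusive means mean reaches 80% but some replicate falls short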;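 further: 0% = neutral control wells and 100% = parthenolide positive control wells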
* marks the source's active call; other numbers are inactive results; [ ] = another dose, or the depositor's remark. Most compounds without a hit are left out; they make up all but 3.4% or so of the library.

`CC(C)Oc1ccccc1C1Nc2ccccc2C(=O)N1c1ccc2c(c1)OCCO2` (stereo unspecified) gave miR-122 sensor -6, esBAF inh -28 and MITF act 25.
For C[C@@H]1CN([C@H](C)CO)C(=O)Cc2cc(NC(=O)C3CCCCC3)ccc2O[C@H]1CN(C)Cc1ccc(C(=O)O)cc1 the results were miR-122 sensor -5[16.7 µM], esBAF inh -4 and HIV Env fusion -11[16.7 µM].
For CCc1ccc(N2Cc3ccccc3C2)cc1 the results were Wnt act 2, HIV Env fusion -19 and MITF act 86*.
`O=[N+]([O-])c1ccc(NN=Cc2cccc(O)c2)nc1` gave Wnt act -3, esBAF inh 30, HIV Env fusion -108 and MITF act 72.
Screening COc1cc(OC)cc(C(=O)Nc2ccc(-n3cnnn3)c(C)c2)c1 returned Wnt act -1 and MITF act 108*.
Screening CO[C@H]1CN(C)C(=O)c2cc(NS(C)(=O)=O)ccc2OC[C@@H](C)N(C(=O)CN(C)C)C[C@H]1C returned miR-122 sensor -6[16.7 µM], esBAF inh -2 and HIV Env fusion -23[16.7 µM].
Screening O=C(C[C@@H]1C=C[C@@H](NS(=O)(=O)c2ccc(F)cc2)[C@H](CO)O1)NCCc1ccncc1 returned esBAF inh -4 and HIV Env fusion 1[16.7 µM].
CCC(=O)N1CCCCN2[C@@H](CO)[C@H](c3ccc(C#Cc4ccccc4F)cc3)[C@@H]2C1 was read as miR-122 sensor 11[16.7 µM] and esBAF inh 1.
CCC(=O)Nc1cccc(NC(=O)c2ccc3c(c2)OCCO3)c1 was read as miR-122 sensor -6, esBAF inh 72* and MITF act 67.
`O=C(Nc1ccccc1)c1nc[nH]c1C(=O)NCCCNC(=O)c1[nH]cnc1C(=O)Nc1ccccc1` gave miR-122 sensor -7, Wnt act -3, esBAF inh -5, HIV Env fusion 18 and MITF act -5.
Screening CCCNC(=O)N[C@@H]1C=C[C@@H](CC(=O)NC2CCCCC2)O[C@@H]1CO returned esBAF inh 8 and HIV Env fusion -20[16.7 µM].
Screening O=C(c1ccccc1)N1CCC(c2nc(-c3ccc(S(=O)(=O)NCC4CCCO4)cc3)no2)CC1 (stereo unspecified) returned miR-122 sensor 20, Wnt act -10, esBAF inh 5, HIV Env fusion 87* and MITF act -30.
Screening CC(C)(O)C#Cc1cccc(-c2nc(C(=O)O)cc3c2[C@H](CCO)N(S(=O)C(C)(C)C)C3)c1 (stereo partly specified) returned esBAF inh -7 and HIV Env fusion 14[16.7 µM].
Screening COc1ccc2oc(C(=O)Nc3nccs3)c(C)c2c1 returned Wnt act 50*, esBAF inh 32, HIV Env fusion -190 and MITF act 73.
`Cc1ccc(S(=O)(=O)N(C)C[C@H]2Oc3ccc(NC(=O)Cn4cnnn4)cc3CC(=O)N([C@H](C)CO)C[C@@H]2C)cc1` gave miR-122 sensor -14[16.7 µM], esBAF inh -10 and HIV Env fusion 1[16.7 µM].
`CCN(CCn1cccn1)C(=O)CC1C(=O)NCCN1CC1CCCCC1` (stereo unspecified) gave Wnt act -2, HIV Env fusion -5 and MITF act 7.
For C[C@H](CO)N1C[C@H](C)[C@H](CN(C)Cc2ccc(C(=O)Nc3ccccc3N)cc2)Oc2ccc(NC(=O)CCC(F)(F)F)cc2CC1=O the results were miR-122 sensor 98*[16.7 µM], esBAF inh -26 and HIV Env fusion -181[16.7 µM].
C(=C\c1ccc2ccccc2n1)/c1ccccc1 was read as miR-122 sensor 2, Wnt act -15, esBAF inh -53, HIV Env fusion -162 and MITF act -56.
`c1ccc(OCc2nn3c(C4CCCCC4)nnc3s2)cc1` gave miR-122 sensor 3, Wnt act -5, esBAF inh -5, HIV Env fusion 63* and MITF act -1.
Screening C=CCN=c1scc(-c2ccco2)n1/N=C/c1ccc(O)c(O)c1O returned Wnt act 42*, HIV Env fusion -70 and MITF act 39.

Screening data (PubChem)
